Reference: PubChem BioAssay AID1508600 (Functional Genomics Laboratory (NCATS/FGL), 2020)
Out of some 53,000 sequences screened, about 3,700 (7%) were called active. This excerpt belongs to a sample that is enriched for actives. Unmarked numbers belong to inactive results.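 The calls were made as follows: active = gene knockdowns whose robust z-score for IL-1 alpha signal is at least 2 or at most -2, so actives lie on both sides; inactive = the rest.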

experiment: Components of the Cytosolic LPS Sensing Pathway: Gene Identification via Genome-wide siRNA Screen; conditions: RAW264.7 macrophages, IL-1a HTRF, actives lie on both sides, screened at 100 nM (by protocol), cells primed 5 h with Pam3CSK4 first
From the text: Non-canonical inflammasome activation by cytosolic LPS is a critical component of the host response to Gram-negative bacterial infection, however we lack a comprehensive understanding of the cellular processes that control this pathway. Here we describe a genome-wide siRNA screen to identify genes regulating the mouse macrophage IL-1 alpha response to cytosolic LPS.
RAW264.7 cells were maintained in complete DMEM media, comprising DMEM with 4.5 g/L glucose, 10% FBS (Gemini Bio-Products, West Sacramento, CA), 2 mM Glutamine (Lonza) and 20 mM HEPES (Lonza), hereafter complete DMEM.
The RNAi screen was conducted in 384-well format using the Ambion Silencer Mouse Genome siRNA Library (#4391425), which consists of three unique, nonoverlapping, nonpooled siRNAs for each of 17,000 gene targets. siRNA reagents ([…]) were stamped into 384-well white flat-bottom microplates (Corning, 3570) using a Velocity11 VPrep liquid handling system (Agilent) integrated into a BioCel robotic platform (Agilent) in columns 1-22, leaving columns 23-24 empty for negative (Ambion, Negative control #1) and positive (mouse Casp4) controls, respectively. The median value of each plate's negative control column was used to normalize sample wells, and the positive control was used to assess transfection efficiency and assay performance.
Lipofectamine RNAiMAX Transfection Reagent ([…]; Invitrogen) was added in […] serum-free, antibiotic-free media to plate wells using a Thermo Scientific Matrix WellMate and Microplate Stacker. Plates were incubated for 45 min at room temperature to allow for the sufficient formation of siRNA-lipid complexes. Cells were seeded at a density of 1x10^4 cells per well in 20 microL media containing 20% (vol/vol) FBS without antibiotics. The final concentration of siRNA in each well was 100 nM. Cells were cultured for 48h at 37 degrees C in 5% CO2 before addition of […] of TLR ligand Pam3CSK4 for 5 hours. The medium was then removed, replaced with […] growth media and cell were transfected with […] of LipidA and TransIT-TKO (Mirus) for 24 hour. At the end of the LipidA treatment, […] of supernatant was transferred to a 384 Greiner Bio-one non-binding low volume plate and […] of IL-1a HTRF reagent (Cisbio, 62MIL1APEH) was added and incubated at room temperature overnight. The plates were read on an EnVision plate reader (PerkinElmer). Cell viability was measured by adding 20ul Cell Titer Glo to the original plate and running a luminescence read on the EnVision. The quantified IL-1a signal for each siRNA gene-targeted well was divided by the median of the negative control wells and multiplied by 100 to achieve a negative control normalized value for each well/siRNA. This normalized value was then used to generate a robust z-score by first taking the log of each value and then by subtracting the median and dividing by the […].

First: GGUUUUGGUAUCUCCAUGGTT against Olfr2
Second: GGAUAAGAAGCGAUUUGAATT against Rcn2
The z-score of the first is lower: -0.48 for the first, -0.294 for the second.

Compared with GCUGCUGGAGUGCAACUAATT against Tradd, CCUGAAUGGACAAACAGGATT against Gm6460 is lower in z-score: 0.391 for the first, -0.193 for the second.

First: CCAAACCUAUUCUGAGAUGTT against Klrg2
Second: GGAGCUGGACAAGUUCAUGTT against Clrn1
The z-score of the first is higher: -0.0403 for the first, -0.994 for the second.

Compared with GGGAGCAAAGAGGAACAGCTT against Fis1, GGUGCAAUCGUGUUGAGCUTT against Dap3 is higher in z-score: -0.73 for the first, 1.06 for the second.

First: GCAAACCUUCGGUCUUGCCTT against Cd5l
Second: GGAGAGAUCAUACACUUUGTT against BC048679
The z-score of the first is lower: -0.364 for the first, 0.43 for the second.

Compared with GGUAGUGAAUGAACUCUUUTT against Bcl2l1, GGCAGACAUCACAAUGGCUTT against Hemgn is higher in z-score: -1.41 for the first, -0.201 for the second.

Compared with GGGUUAGCAACUUCAAAUATT against Zmynd19, CCUAAAUCCUUUUGAACCCTT against Anapc16 is lower in z-score: 0.996 for the first, 0.295 for the second.

First: GGCCAGUGUGUGGUCUAAGTT against Cd1d2
Second: GGUCUUCAGAUAAUCUUCCTT against Brinp1
The z-score of the first is lower: 1.89 for the first, 1.91 for the second.

Compared with CCGACAAACGCAAGGUGAUTT against Rtl8c, GGUGUGUGGUGUUAAAAAATT against Mybph is lower in z-score: -0.382 for the first, -0.81 for the second.

Going from GGUGGAAUAUAGCUUCAUCTT against Ifngr2 to GGAAGAACACAAGUGUUUUTT against Trem3, the z-score falls from 1.06 to -0.626.

Compared with GCGAAGCGUGCUGCUAAGATT against Ccdc59, GCAGAGGCUCUCCUUAUAGTT against Ccser2 is higher in z-score: 0.519 for the first, 0.747 for the second.

Going from GGUACGGUGUUUUGGAUACTT against Fam174a to GGGACAGUUUUCGGACUUCTT against S1pr4, the z-score falls from 0.00664 to -0.362.

GCUACAGGGAAAAAGUUCCTT against Olfr994 showed a z-score of 0.383.

In the case of GGAGCAUAGAAAAGACAAUTT against Grk2, the z-score is reported as 2.69 (active).
With GCACAACAUACCCUGUGGUTT against Syn1 the z-score was -2.72 (active).
In the case of GGACAUGUCCGAAUACUACTT against Pdss1, the z-score is reported as 2.34 (active).
With GCUCAGAUAAUGGCCUACATT against Smarca4 the z-score was 2.28 (active).
With GGCCAGCUCUCUUUUGCUATT against Cflar the z-score was 2.5 (active).
